Drawing on PubChem BioAssay (NCI), this text covers growth for twelve compounds.

Some test systems named below: SK-MEL-2 melanoma; EKVX NSCLC; SN12C renal; UO-31 renal; TK-10 renal; ACHN renal; CAKI-1 renal; A498 renal; CCRF-CEM leukemia; MOLT-4 leukemia.
Holding throughout (test): NCI-60 one-dose screen, 48 h (100 = growth as untreated, 0 = no growth, -100 = all killed)
Conditions in all cases: 10 µM unless noted

The panel holds about 83,000 compounds, 20% with a hit somewhere; the sample as a whole holds those more often.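 Single-concentration screen, 48 h exposure, 96-well plates. Endpoint: percent growth. Below 10 = active.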 Values without a mark were called inactive. Activity calls are given as the source filed them.

For `COc1cc(/C=C/C(=O)c2cnn(-c3cc(=O)[nH]c4ccccc34)c2C)cc(OC)c1OC`, the growth is 52% in the experiment on SK-MEL-2 melanoma; 4.03% (active) in the experiment with EKVX NSCLC; -1.59% (active) in the experiment with SN12C renal; 25.6% in the experiment on UO-31 renal; 27.7% in the experiment with TK-10 renal; 20.3% in the experiment on ACHN renal. Further, the growth in the experiment with CAKI-1 renal was 19.1%; in the experiment with A498 renal, 96.1%; with CCRF-CEM leukemia, -18.6% (active); with MOLT-4 leukemia, -12.8% (active).
Consider `C=CCSc1nnc(-c2ccc(-c3nc4ccccc4[nH]3)cc2)o1`, for which the growth in the experiment with SK-MEL-2 melanoma is 95%; with EKVX NSCLC, 71.5%; in the experiment with SN12C renal, 83.8%; in the experiment on UO-31 renal it was 56.1%; in the experiment on TK-10 renal it was 87.7%; with ACHN renal, 78.1%. Moreover, the growth was 63.9% in the experiment on CAKI-1 renal, 113% in the experiment on A498 renal, 32.6% with CCRF-CEM leukemia and 38.1% in the experiment with MOLT-4 leukemia.
Regarding `Cc1nn(-c2ccccc2)c2nc(C)n(C(=O)N/N=C/c3cccc([N+](=O)[O-])c3)c(=O)c12`, the growth was 92.9% in the experiment on SK-MEL-2 melanoma; 49.3% with EKVX NSCLC; 94.4% in the experiment with SN12C renal; 81.4% with UO-31 renal; 138% in the experiment on TK-10 renal; 91% with ACHN renal. Besides, the growth with CAKI-1 renal was 90.8%; with A498 renal, 136%; with CCRF-CEM leukemia, 71.2%; in the experiment on MOLT-4 leukemia, 79.2%.
With `O=C1Nc2cc(-c3ccc(NS(=O)(=O)c4ccc(F)c(Cl)c4)cc3)ccc2/C1=C/c1ccc[nH]1`, the growth with SK-MEL-2 melanoma was 55.8%; with EKVX NSCLC, 1.79% (active); with SN12C renal, 55.3%; in the experiment with UO-31 renal, 35.6%; with TK-10 renal it was 54.5%; in the experiment on ACHN renal it was 6.04% (active). Besides, the growth with CAKI-1 renal is 33%; with A498 renal it was 52.1%; in the experiment with CCRF-CEM leukemia, 39.7%; with MOLT-4 leukemia, 11.7%.
On to `CC(=O)C[n+]1cccc2c3ccccc3ccc21`, for which the growth is 106% in the experiment on SK-MEL-2 melanoma; 56.6% in the experiment on EKVX NSCLC; 80.1% in the experiment on SN12C renal; 83% in the experiment with UO-31 renal; 101% with TK-10 renal; 92.1% with ACHN renal. Further, the growth was 94.1% with CAKI-1 renal, 110% in the experiment with A498 renal, 65.5% with CCRF-CEM leukemia and 53.9% in the experiment on MOLT-4 leukemia.
With `N#Cc1ccc(C(=O)CSc2nc3c(c(Nc4ccc(S(N)(=O)=O)cc4)n2)CCC3)cc1`, the growth was 87.4% in the experiment on SK-MEL-2 melanoma; 49.8% in the experiment with EKVX NSCLC; 35.3% with SN12C renal; 66.8% in the experiment with UO-31 renal; 55.2% in the experiment with TK-10 renal; 10.9% in the experiment on ACHN renal. The growth is 39.1% in the experiment with CAKI-1 renal, 137% in the experiment with A498 renal, 81.1% with CCRF-CEM leukemia and 73.3% with MOLT-4 leukemia.
For the compound `COc1ccc2[nH]c(O)c(N=Nc3nc(-c4ccc(C#N)cc4)cs3)c2c1`, the growth in the experiment with SK-MEL-2 melanoma is 95.8%; in the experiment on EKVX NSCLC, 63.9%; with SN12C renal, 20.3%; with UO-31 renal it was 18.3%; with TK-10 renal, 55.3%; with ACHN renal, 22.2%. Further, the growth is 35.4% in the experiment with CAKI-1 renal, 13.2% in the experiment with A498 renal, 86.4% with CCRF-CEM leukemia and 84.2% in the experiment with MOLT-4 leukemia.
In the case of `O=C1Nc2ccccc2/C1=C/C(=O)c1cc2ccccc2oc1=O`, the growth with SK-MEL-2 melanoma is 99.5%; with EKVX NSCLC, 89.6%; in the experiment with SN12C renal it was 99.3%; in the experiment with UO-31 renal, 45.8%; in the experiment on TK-10 renal it was 102%; with ACHN renal it was -47.6% (active). Also, the growth in the experiment on CAKI-1 renal is 75.5%; in the experiment on A498 renal, 223%; in the experiment on CCRF-CEM leukemia, 54.7%; in the experiment on MOLT-4 leukemia it was 41%.
On to `Nc1cc(-c2c[nH]c3ccc(F)cc23)nc2cc(-c3c[nH]c4ccccc34)nn12`, for which the growth in the experiment on SK-MEL-2 melanoma is -16.8% (active); in the experiment on EKVX NSCLC, 7.95% (active); in the experiment with SN12C renal, 41.2%; in the experiment on UO-31 renal it was 21.7%; in the experiment on TK-10 renal, 17.3%; with ACHN renal, 6.95% (active). The growth was 1.64% (active) with CAKI-1 renal, 21.8% with A498 renal, -11.6% (active) in the experiment on CCRF-CEM leukemia and -9.73% (active) in the experiment with MOLT-4 leukemia.
For the compound `Cc1ccc2c(c1)/C(=C/C(=O)c1cc3ccccc3oc1=O)C(=O)N2`, the growth is 72.6% with SK-MEL-2 melanoma; 78.2% with EKVX NSCLC; 67.8% with SN12C renal; 55.2% in the experiment with UO-31 renal; 80.7% with TK-10 renal; -63.2% (active) in the experiment with ACHN renal. In addition, the growth with CAKI-1 renal is 76.9%; in the experiment on A498 renal, 128%; in the experiment on CCRF-CEM leukemia, 3.14% (active); with MOLT-4 leukemia it was 32.8%.
Consider `S=C(NCCc1ccccc1)Nc1ccc(OCc2nc3ccc(Cl)cc3[nH]2)cc1`, for which the growth with SK-MEL-2 melanoma is 16.5%; in the experiment with EKVX NSCLC it was 33.1%; with SN12C renal, 11.6%; in the experiment on UO-31 renal, 13.9%; with TK-10 renal, 62.4%; in the experiment with ACHN renal it was 14%. Moreover, the growth with CAKI-1 renal was 25.2%; with A498 renal, 95.6%; with CCRF-CEM leukemia, 9.55% (active); in the experiment with MOLT-4 leukemia, 13.8%.
In the case of `C=CC(=O)N1CCN(c2ccc3nc4c(nc3c2C(F)(F)F)C(=O)c2ncccc2C4=O)CC1`, the growth was 39.8% in the experiment with SK-MEL-2 melanoma; 30.4% in the experiment on EKVX NSCLC; -44% (active) with SN12C renal; 35.7% with UO-31 renal; 111% in the experiment on TK-10 renal; 28.3% in the experiment on ACHN renal. For the same compound, the growth is 36% in the experiment with CAKI-1 renal, 134% in the experiment on A498 renal, -17.5% (active) in the experiment with CCRF-CEM leukemia and -37.8% (active) in the experiment with MOLT-4 leukemia.
